# Inconclusive results are not listed. Where a call stands in place of a potency, no number is given. Calls of active or inactive are those of the source. Unless noted, the call rests on the fitted dose curve.
# Columns and labels:
# [1] = Validation screen for inhibitors of Lassa infection (AID 463096)
# [2] = qHTS for Inhibitors of the Functional Ribonucleoprotein Complex (vRNP) of Lassa (LASV) Arenavirus: LASV Primary Screen - GLuc reporter signal (AID 1347082; calls by dose curve; tested in HEK293 reporter line; further: nearly all actives have a fitted effect of over 60% in size; further: potency means the concentration at half of the fitted maximal effect)
# [3] = qHTS for Inhibitors of the Functional Ribonucleoprotein Complex (vRNP) of Lassa (LASV) Arenavirus: Viability assay - alamar blue signal for LASV Primary Screen (AID 1347083; calls by dose curve; tested in HEK293 reporter line; further: nearly all actives have a fitted effect of over 80% in size; further: potency means the concentration at half of the fitted maximal effect)
# [4] = Cytotoxicity counterscreen for inhibitors of SARS-CoV-2 cell entry (AID 1645845); further: nearly all actives have a fitted effect of over 50% in size; further: potency means the concentration at half of the fitted maximal effect
# Summary of the method: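 After a 15 min room-temperature ATPLite 1step step, luminescence reflected ATP remaining in HEK293-ACE2 cells exposed to compound for 1 h plus 48 h at 37 C, with percent activity set by cell and no-cell controls.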
# [5] = qHTS for Inhibitors of the Functional Ribonucleoprotein Complex (vRNP) of Lymphocytic Choriomeningitis Arenaviruses (LCMV): Viability assay - alamar blue signal for LCMV Primary Screen (AID 1347085; calls by dose curve; tested in HEK293 reporter line; further: nearly all actives have a fitted effect of over 80% in size; further: potency means the concentration at half of the fitted maximal effect)
# [6] = target: Nucleoprotein (Lymphocytic choriomeningitis virus (strain Armstrong)) (UniProt P09992); assay: qHTS for Inhibitors of the Functional Ribonucleoprotein Complex (vRNP) of Lymphocytic Choriomeningitis Arenaviruses (LCMV): LCMV Primary Screen - GLuc reporter signal (AID 1347086); further: nearly all actives have a fitted effect of over 70% in size
# Nucleoprotein (Lymphocytic choriomeningitis virus (strain Armstrong)), sequence (P09992 whole entry, looked up): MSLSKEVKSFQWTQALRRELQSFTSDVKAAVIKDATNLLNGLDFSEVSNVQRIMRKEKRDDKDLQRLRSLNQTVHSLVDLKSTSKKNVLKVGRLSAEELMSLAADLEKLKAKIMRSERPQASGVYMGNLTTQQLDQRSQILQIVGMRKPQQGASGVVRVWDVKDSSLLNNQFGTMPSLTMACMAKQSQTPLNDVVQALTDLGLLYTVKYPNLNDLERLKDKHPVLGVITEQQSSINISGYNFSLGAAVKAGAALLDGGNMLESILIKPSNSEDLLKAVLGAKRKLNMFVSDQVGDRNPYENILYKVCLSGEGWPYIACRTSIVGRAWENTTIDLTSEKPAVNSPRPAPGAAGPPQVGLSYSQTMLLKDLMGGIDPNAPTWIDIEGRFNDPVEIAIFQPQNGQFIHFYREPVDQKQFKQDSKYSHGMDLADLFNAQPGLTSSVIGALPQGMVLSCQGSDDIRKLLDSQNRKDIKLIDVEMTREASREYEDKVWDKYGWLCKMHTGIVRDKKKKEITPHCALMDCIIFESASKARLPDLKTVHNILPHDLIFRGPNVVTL
# [7] = target: Alpha-galactosidase (Coffea arabica) (UniProt Q42656); assay: Counterscreen for Glucocerebrosidase Inhibitors: qHTS Assay for Coffee Bean alpha-Galactosidase at pH 4.5 (AID 957; active means well fitted curve in the direction sought with a large enough effect; an effect the other way counts as inactive or inconclusive)
# Alpha-galactosidase (Coffea arabica), sequence (Q42656 whole entry, looked up): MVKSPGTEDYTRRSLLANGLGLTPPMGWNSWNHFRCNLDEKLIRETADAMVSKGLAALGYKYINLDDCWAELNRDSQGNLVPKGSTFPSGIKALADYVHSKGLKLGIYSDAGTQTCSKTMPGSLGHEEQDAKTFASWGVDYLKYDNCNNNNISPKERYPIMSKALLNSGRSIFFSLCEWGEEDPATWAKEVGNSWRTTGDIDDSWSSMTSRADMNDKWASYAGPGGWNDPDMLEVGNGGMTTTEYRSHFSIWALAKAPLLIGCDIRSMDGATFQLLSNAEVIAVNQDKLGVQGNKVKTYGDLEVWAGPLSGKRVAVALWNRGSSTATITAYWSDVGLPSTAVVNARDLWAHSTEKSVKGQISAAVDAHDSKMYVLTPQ
# Summary of the method: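 Enzyme is added first (2 nM final), then compounds titrated from 0.7 nM to 77 uM, then 80 uM 4-methylumbelliferyl alpha-D-galactopyranoside; after 20 min at room temperature a pH 10 NaOH/glycine stop precedes fluorescence reading at 365/440 nm.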
# [8] = target: Alpha-galactosidase (Coffea arabica) (UniProt Q42656); assay: Counterscreen for Glucocerebrosidase Inhibitors: qHTS Assay for Coffee Bean alpha-Galactosidase at pH 5.9 (AID 998; active means well fitted curve in the direction sought with a large enough effect; an effect the other way counts as inactive or inconclusive)
# Summary of the method: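 In 50 mM citric acid pH 5.9 with 0.005% Tween-20, coffee bean enzyme hydrolyses 80 uM 4-MU alpha-D-galactopyranoside over 20 min at RT. Activity is normalized to controls; AC50 comes from Hill-modelled concentration-response data.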
# [9] = Inducers of the Endoplasmic Reticulum Stress Response (ERSR) in human glioma: Validation (AID 504836; active means well fitted curve in the direction sought with a large enough effect; an effect the other way counts as inactive or inconclusive)
# Summary of the method: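 Stably transfected U87-MG human glioma cells carrying a GRP78-based luminescent sensor were seeded at 1000 cells/well, pin-dosed with compounds and incubated 16 h. Luciferase reagent was then added, and end-point luminescence was read after 10 min at room temperature.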
# [10] = Primary qHTS to identify inhibitors of SARS-CoV-2 cell entry (AID 1645846); conditions: activity change, negative = inhibition: at 57.1 µM (top of the series) unless noted; further: nearly all actives have a fitted effect of over 45% in size; further: potency means the concentration at half of the fitted maximal effect
# Summary of the method: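 Using luciferase-reporting pseudoviruses carrying Wuhan-Hu-1 spike, the screen tracks entry into stably ACE2-expressing cells over 48 hr. Activity is expressed relative to spike particles versus particles lacking any fusion protein.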
compound,measurement,setting,value
O=C1c2c(O)cc(O)cc2OC(c2ccc(O)c(O)c2)C1O (centres undefined),Potency,[1],inactive
same,Potency,[2],inactive
same,Potency,[3],inactive
same,Potency,[4],inactive
C=C1C(=O)O[C@H]2[C@H]1[C@H](OC(=O)/C(C)=C\C)C[C@]1(CO1)[C@@H]1[C@H](OC(C)=O)C=C(C)[C@]21O,Potency,[2],inactive
same,Potency,[5],inactive
same,Potency,[6],inactive
Oc1ccc2c(c1)OCC1(O)Cc3cc(O)c(O)cc3C21 (centres undefined),Potency,[2],inactive
same,Potency,[5],inactive
same,Potency,[6],inactive
NS(=O)(=O)OC[C@@H]1C[C@@H](n2ccc3c(N[C@H]4CCc5ccccc54)ncnc32)C[C@H]1O,Potency,[2],inactive
same,Potency,[5],13.7 µM (active)
OCC1OC(n2cnc3c(NCc4ccccc4O)ncnc32)C(O)C1O (centres undefined),Potency,[2],inactive
same,Potency,[5],4.47 µM (active)
Cn1cc(C2=C(c3ccc(Cl)cc3Cl)C(=O)NC2=O)c2ccccc21,outcome,[7],inactive
same,outcome,[8],inactive
same,Potency,[1],inactive
same,outcome,[9],inactive
same,Potency,[2],inactive
same,Potency,[3],inactive
Nc1ccc(S(=O)(=O)Nc2ncccn2)cc1,Potency,[2],inactive
same,Potency,[5],inactive
same,Potency,[6],inactive
CC1(C)CCC[C@@]2(C)C1CC[C@@](C)(O)[C@@H]2CC[C@@](C)(O)C1CO1 (some centres undefined),Potency,[2],inactive
same,Potency,[5],inactive
same,Potency,[6],inactive
COc1ccc(-c2cc(=O)c3c(OC)c(OC)c(OC)c(OC)c3o2)cc1,Potency,[2],inactive
same,Potency,[5],inactive
same,Potency,[6],inactive
N#CNC(=NCCCCCCOc1ccc(Cl)cc1)Nc1ccncc1,Potency,[2],0.0343 µM (active)
same,Potency,[3],0.0097 µM (active)
same,"activity change, negative = inhibition",[10],-97%
C[C@@]1(C2CCCC2)Cc2cc(OCC(=O)O)c(Cl)c(Cl)c2C1=O,Potency,[1],inactive
same,outcome,[9],inactive
same,Potency,[2],inactive
same,Potency,[3],inactive
C[C@H](NC(=O)c1sccc1OCc1ccc(Cl)cc1)c1ccccc1,Potency,[2],inactive
same,Potency,[5],inactive
COc1cc2c3cc1Oc1c(OC)c(OC)cc4c1[C@H](Cc1ccc(cc1)Oc1cc(ccc1O)C[C@H]3N(C)CC2)N(C)CC4,Potency,[2],inactive
same,Potency,[5],inactive
same,Potency,[6],inactive
CN1CCc2c(c3ccccc3n2Cc2ccc(C(=O)NO)cc2)C1,Potency,[2],inactive
same,Potency,[3],21.7 µM (active)
same,"activity change, negative = inhibition",[10],-18.9%
COC1C(O)C(C)OC(OC2CCC3(C=O)C(CCC4C3CCC3(C)C(C5=CC(=O)OC5)CCC43O)C2)C1O (centres undefined),Potency,[2],inactive
same,Potency,[5],inactive
same,Potency,[6],inactive
NC(=O)c1cccc2[nH]c(-c3ccc([C@H]4CCCN4)cc3F)nc12,Potency,[2],inactive
same,Potency,[5],inactive
same,Potency,[6],inactive
same,Potency,[4],11.2 µM (active)
same,Potency,[10],31.6 µM (active)
NS(=O)(=O)c1ccc(Nc2nc(OCC3CCCCC3)c3[nH]cnc3n2)cc1,Potency,[2],inactive
same,Potency,[5],inactive
same,Potency,[6],inactive
same,Potency,[4],inactive
CC=CC(C)=CC(C)C(=O)CC(O)CC1CC(=O)NC(=O)C1 (centres undefined),Potency,[2],inactive
same,Potency,[5],inactive
same,Potency,[6],inactive

# Reference: PubChem BioAssay (NCATS)
